The source of these data is PubChem BioAssay (NCATS).

Records with an inconclusive call do not appear. Unmarked numbers belong to inactive results. Active and inactive are the calls of the source. Calls come from the whole dose curve; as a rule, active = well fitted cell-killing curve with a large enough effect; inconclusive = small, poorly fitted or top-dose-only effect, or effect the other way; inactive = no such curve, though single readings can be large or run the other way.
Potency is the fitted concentration of half-maximal effect.

A short description of this test: Quantitative High-Throughput drug screen in 47 multiple myeloma cell lines against the NCATS MIPE library collection: PCM6_Riken cell viability assay (AID 1919870). Note: nearly all actives have a fitted effect of over 30% in size. Particulars: CellTiter-Glo ATP, 48 h; series mostly up to 45.8 µM; viability (% of control): at the top concentration. The source says:
PI: Beverly A. Mock Ph.D.
Laboratory of Cancer Biology and Genetics,
Center for Cancer Research, National Cancer Institute,
National Institute of Health, Bethesda, Maryland
Drug resistance and disease progression are common in multiple myeloma (MM) patients, underscoring the need for new therapeutic combinations. […] We hypothesized that effective combinations would reduce MYC expression and enhance p16 activity. […] These preclinical data identify potentially useful drug combinations for evaluation in drug-resistant MM and reveal potential mechanisms of combined drug sensitivity.
Described herein is the primary MIPE qHTS used to cherrypick compounds. Validated compounds were then further tested for potential synergistic activiy.
[1] Peat TJ, Gaikwad SM, Dubois W, Gyabaah-Kessie N, Zhang S, Gorjifard S, Phyo Z, Andres M, Hughitt VK, Simpson RM, Miller MA, Girvin AT, Taylor A, Williams D, D'Antonio N, Zhang Y, Rajagopalan A, Flietner E, Wilson K, Zhang X, Shinn P, Klumpp-Thomas C, McKnight C, Itkin Z, Chen L, Kazandijian D, Zhang J, Michalowski AM, Simmons JK, Keats J, Thomas CJ, Mock BA. Drug combinations identified by high-throughput screening promote cell cycle transition and upregulate Smad pathways in myeloma. Cancer Lett. 2023 Aug 1;568:216284. doi: 10.1016/j.canlet.2023.216284. Epub 2023 Jun 24. PMID: 37356470; PMCID: PMC10408729.
SEQUENCE No. (e.g., 1, 2, 3, etc.); […] (e.g., Cells, Incubation, Reagent, etc.); VALUE and DESCRIPTION.
1; Cells; 5 uL; white, solid bottom 1536-well Greiner assay plate.
2; Compounds; 23 nL; Kalypsis pin tool (Wako USA) equipped with a 1536-well pin head to transfer to the assay plates.
3; Incubation; 48 hours; 37C incubation.
4; Reagent;5uL; CellTiter Glo (Promega).
5; Detector; 425V; Luminescence; Viewlux PerkinElmer.
NOTES (numbers refer to Sequence numbers above)
1. The cell-based screening methods employed in this study were like those previously published. Briefly, the corresponding myeloma cell lines were screened in 1,536-well plates with 500 cells, 5-uL per well for inhibition of cell viability (assessed by measuring ATP levels with CellTiterGlo).
2. NCATS MIPE 4.0 library of approved and investigational drugs were added using the Kalypsis pin tool. Wells treated with DMSO only for 100% viability and media only for 0% viability were used as controls.
3. The assay plates were covered and incubated for 48 hours in a 37C, 5% CO2 incubator with controlled humidity.
4. After 48 hours, CellTilter-GloTM luminescent substrate mix (Promega) reagent was added to the assay plate and plates we incubated for 5 min at room temperature.
5. Signal was measured as median relative luminescence units on a ViewLux (PerkinElmer) multiplate reader.
[1] Heske CM, Davis MI, Baumgart JT, Wilson K, Gormally MV, Chen L, Zhang X, Ceribelli M, Duveau DY, Guha R, Ferrer M, Arnaldez FI, Ji J, Tran HL, Zhang Y, Mendoza A, Helman LJ, Thomas CJ. Matrix Screen Identifies Synergistic Combination of PARP Inhibitors and Nicotinamide Phosphoribosyltransferase (NAMPT) Inhibitors in Ewing Sarcoma. Clin Cancer Res. 2017 Dec 1;23(23):7301-7311. doi: 10.1158/1078-0432.CCR-17-1121. Epub 2017 Sep 12. PMID: 28899971; PMCID: PMC6636827.
For the compound `CC(O)=C(C#N)C(=O)Nc1cc(Br)ccc1Br`, the Potency is 1.32 µM (active).

For the compound `COc1cccc2c1[C@]13CCN(CC4CC4)[C@H](C2)[C@]1(OC)CCC(=O)C3`, the “viability (% of control)” value was 100%.

Consider `C[C@@H]1O[C@@H](O[C@@H]2C=C3CC[C@@H]4[C@@H](CC[C@]5(C)[C@H](c6ccc(=O)oc6)CC[C@@]45O)[C@@]3(C)CC2)[C@H](O)[C@H](O)[C@H]1O`, for which the Potency was 0.0093 µM (active).

With `CC(C)(O)C=CC(=O)[C@](C)(O)[C@H]1[C@H](O)C[C@]2(C)[C@@H]3CC=C4[C@@H](C=C(O)C(=O)C4(C)C)[C@]3(C)C(=O)C[C@@]12C`, the Potency is 0.0296 µM (active).

As for `Oc1ccc2c3c1O[C@H]1c4[nH]c5c(c4C[C@@]4(O)[C@@H](C2)N(CC2CC2)CC[C@]314)C[C@@]1(O)[C@H]2Cc3ccc(O)c4c3[C@@]1(CCN2CC1CC1)[C@H]5O4`, the “viability (% of control)” value was 79.8%.

With `O=c1[nH]c2ccccc2n1C1CCN(Cc2ccc(-c3[nH]c4cc5ncnc5cc4nc3-c3ccccc3)cc2)CC1`, the Potency was 13.2 µM (active).

As to `CN1[C@H]2CC(O)C[C@H]1[C@H]1O[C@H]12` (stereo not given in full), the Potency is 11.8 µM (active).

For `C[C@]12CC[C@H]3[C@@H](CCC4=CC(=O)CC[C@@]43C)[C@H]1CC[C@H]2OC(=O)CCC1CCCC1`, the “viability (% of control)” value is 102%.

On to `CN1CCN(c2ccc([N+](=O)[O-])c3no[n+]([O-])c23)CC1`, for which the Potency was 5.9 µM (active).

Take `Cc1ccccc1-n1c(Cn2ncc3c(N)ncnc32)nc2cccc(C)c2c1=O`: the Potency is 0.296 µM (active).

For `C[C@@H]1[C@H](O)[C@@H](C)C=CC=CCCC=CC=CC=CC=C[C@H](O[C@H]2O[C@@H](C)[C@H](O)[C@@H](N)[C@@H]2O)CC2O[C@](O)(C[C@@H](O)[C@H](O)CC[C@@H](O)C[C@@H](O)C[C@@H](O)CC(=O)O[C@H]1C)C[C@H](O)[C@H]2C(=O)O`, the “viability (% of control)” value is 129%.

With `NC1=NC(=O)N2CC12` (stereo not given), the Potency was 8.33 µM (active).

Regarding `CCC(=O)OC1CCC2C3CCC4=CC(=O)CC[C@@]4(C)C3CC[C@]12C` (stereo not given in full), the “viability (% of control)” value was 89.7%.

With `C[C@]12CC[C@@H]3[C@@H](CCC4=CC(=O)CC[C@@H]43)[C@@H]1CC[C@@H]2OC(=O)CCc1ccccc1`, the “viability (% of control)” value is 136%.

Turning to `CC(C)(C)c1cc(C=C(C#N)C#N)cc(Br)c1O`, the Potency is 18.7 µM (active).

`O=C(N[C@H]1CN2CCC1CC2)c1ccc(Cl)cc1`: the Potency is 8.33 µM (active).

`COCC1(CO)C(=O)C2CCN1CC2` (stereo not given): the Potency was 20.9 µM (active).

For `CN(C)NC(=O)CCC(=O)O`, the Potency is 20.9 µM (active).

On to `CC=C(C)C(=O)O[C@H]1C(C)=C2[C@@H]3OC(=O)[C@@](C)(O)[C@@]3(O)[C@@H](OC(=O)CCC)C[C@](C)(OC(C)=O)[C@@H]2[C@@H]1OC(=O)CCCCCCC`, for which the Potency is 11.8 µM (active).

In the case of `COC[C@H]1OC(=O)c2coc3c2[C@@]1(C)C1=C(C3=O)[C@@H]2CC[C@H](O)[C@@]2(C)C[C@@H]1OC(C)=O`, the Potency is 3.72 µM (active).

Regarding `CC(=O)Nc1ccc(OC[C@](C)(O)C(=O)Nc2ccc([N+](=O)[O-])c(C(F)(F)F)c2)cc1`, the “viability (% of control)” value was 92.5%.

As for `C1=C2CCCN[C@H]2[C@@H]2C[C@H]1[C@@H]1CCCCN1C2`, the “viability (% of control)” value was 123%.

As to `COC1=CC(C)=C[C@@H](C)[C@@H](O)[C@@H](C)CC(C)=CC=C[C@H](OC)[C@H]([C@@H](C)[C@@H](O)[C@H](C)[C@@]2(O)C[C@@H](O)[C@H](C)[C@@H](C(C)C)O2)OC1=O`, the Potency is 9.35 µM (active).

`O=S(=O)(CC1CS1)c1ccc(Oc2ccccc2)cc1` (stereo not given): the Potency is 23.5 µM (active).

Turning to `COC1=C[C@@H]2[C@@H]3Cc4ccc(OC)c(O)c4[C@]2(CCN3C)CC1=O`, the Potency is 2.64 µM (active).

On to `C[C@@H]1CC[C@@]2(OC1)O[C@H]1C[C@H]3[C@@H]4CC=C5C[C@@H](O[C@@H]6O[C@H](CO)[C@@H](O[C@@H]7O[C@@H](C)[C@H](O)[C@@H](O)[C@@H]7O)[C@H](O)[C@@H]6O[C@@H]6O[C@@H](C)[C@H](O)[C@@H](O)[C@@H]6O)CC[C@]5(C)[C@@H]4CC[C@]3(C)[C@@H]1[C@H]2C`, for which the Potency was 3.32 µM (active).

For the compound `CSCC[C@@H](NC(=O)[C@@H](Cc1ccccc1)NC(=O)CNC(=O)CNC(=O)[C@@H](N)Cc1ccc(O)cc1)C(=O)O`, the “viability (% of control)” value was 116%.

On to `O=C(NCC1CCOCC1)c1cnc(Nc2ccc(Cl)cc2Cl)nc1C(F)(F)F`, for which the Potency was 5.9 µM (active).

Regarding `CC(C)[C@]12O[C@@H]1[C@@H]1O[C@]13[C@]1(O[C@H]1C[C@@H]1C4=C(CC[C@@]13C)C(=O)OC4)[C@H]2O`, the “viability (% of control)” value was 5.21%.

Take `C#C[C@]1(O)C=C[C@@H]2[C@@H]3CCC4=CC(=O)CC[C@@H]4[C@H]3CC[C@@]21CC`: the “viability (% of control)” value was 117%.

With `c1ccc2c(CN3CCNCC3)cccc2c1`, the “viability (% of control)” value was 98.7%.

As for `CN[C@@H]1Cc2cccc3[nH]c(=O)n(c23)C1`, the “viability (% of control)” value is 111%.

`CC[C@@]1(O)C(=O)OCc2c1cc1n(c2=O)Cc2cc3ccccc3nc2-1`: the Potency was 0.372 µM (active).

Take `CC[C@@H]1[C@@H](C)O[C@@](O)([C@@H](C)[C@H](O)[C@H](C)[C@H]2OC(=O)C=CC=C[C@@H](C)[C@@H]([C@@H](C)[C@@H](O)[C@H](C)[C@@]3(O)C[C@H](O[C@H]4C[C@H](O)[C@H](O)[C@H](C)O4)[C@H](CC)[C@@H](C)O3)OC(=O)C=CC=C[C@@H]2C)C[C@H]1O[C@H]1C[C@H](O)[C@H](O)[C@H](C)O1`: the Potency was 0.743 µM (active).

As to `C[C@]12CC[C@H](O)CC1=CC[C@H]1[C@H]3CCC(=O)[C@@]3(C)CC[C@@H]12`, the Potency was 16.6 µM (active).

In the case of `CC(C)N[C@@H]1CCn2c(=O)[nH]c3cccc(c32)[C@@H]1O`, the Potency was 5.26 µM (active).

For the compound `COc1cc([C@@H]2c3cc4c(cc3[C@@H](O)C3COC(=O)C32)OCO4)cc(OC)c1O` (stereo not given in full), the Potency was 0.0469 µM (active).

Take `COc1ccc(C(=O)c2c(C)n(CCN3CCOCC3)c3cc(I)ccc23)cc1`: the Potency is 11.8 µM (active).

`CC1=NN=C(c2ccc(N)cc2)c2cc3c(cc2C1)OCO3`: the “viability (% of control)” value is 116%.

Turning to `CCOP(=O)(OCC)C(C)NC(=O)N(CCCl)N=O` (stereo not given), the “viability (% of control)” value was 136%.
